The results in this text go back to article PMC7862700, “An all-to-all approach to the identification of sequence-specific readers for epigenetic DNA modifications on cytosine”.

Common to all, as to experiment: DAPPL (digital affinity profiling via proximity ligation, sequencing); 10 mM Tris-HCl pH 7.5, 50 mM NaCl, 1 mM DTT, 4% glycerol, room temperature, 30 min; GST-TFs on glutathione beads, 16-mer random dsDNA library, 0.1% formaldehyde crosslink after washing; high values mean tight binding
The target of one assay is T1, FLI1 (Homo sapiens, UniProt Q01543 1-452).
T1 sequence: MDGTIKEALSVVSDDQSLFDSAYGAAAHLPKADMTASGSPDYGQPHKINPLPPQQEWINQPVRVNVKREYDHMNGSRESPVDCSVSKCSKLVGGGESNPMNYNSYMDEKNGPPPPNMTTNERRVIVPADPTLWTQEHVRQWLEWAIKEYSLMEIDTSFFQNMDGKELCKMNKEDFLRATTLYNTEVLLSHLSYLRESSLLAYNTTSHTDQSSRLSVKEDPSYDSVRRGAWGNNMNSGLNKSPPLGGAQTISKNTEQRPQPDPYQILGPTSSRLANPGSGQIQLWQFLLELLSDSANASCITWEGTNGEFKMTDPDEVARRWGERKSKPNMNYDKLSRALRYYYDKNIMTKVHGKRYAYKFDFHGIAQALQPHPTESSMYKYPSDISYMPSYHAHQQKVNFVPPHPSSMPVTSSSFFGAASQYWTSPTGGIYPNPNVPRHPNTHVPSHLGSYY
As to conditions: protein: recombinant; tags: N-terminal GST; dsDNA, one strand shown. The method, boiled down: (§1)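 Beads coated with glutathione captured GST-fused human transcription factors that had been expressed in yeast, and the factors were then given DNA barcodes and pooled with a tag-only sample. The pools were incubated with 200 nmole of a random double-stranded 16-mer DNA library in Tris/NaCl/DTT/glycerol buffer for 30 min at room temperature, washed, crosslinked with 0.1% formaldehyde and proximity-ligated with BsaI/T4 ligase at 37 °C for 1 h. PCR amplification and Illumina NextSeq500 sequencing came last. Binding signal is each hexamer's read frequency for a factor divided by its frequency for the tag-only sample.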

Another assay concerns the target T2, ELK1 (Homo sapiens, UniProt P19419 1-428).
T2 sequence: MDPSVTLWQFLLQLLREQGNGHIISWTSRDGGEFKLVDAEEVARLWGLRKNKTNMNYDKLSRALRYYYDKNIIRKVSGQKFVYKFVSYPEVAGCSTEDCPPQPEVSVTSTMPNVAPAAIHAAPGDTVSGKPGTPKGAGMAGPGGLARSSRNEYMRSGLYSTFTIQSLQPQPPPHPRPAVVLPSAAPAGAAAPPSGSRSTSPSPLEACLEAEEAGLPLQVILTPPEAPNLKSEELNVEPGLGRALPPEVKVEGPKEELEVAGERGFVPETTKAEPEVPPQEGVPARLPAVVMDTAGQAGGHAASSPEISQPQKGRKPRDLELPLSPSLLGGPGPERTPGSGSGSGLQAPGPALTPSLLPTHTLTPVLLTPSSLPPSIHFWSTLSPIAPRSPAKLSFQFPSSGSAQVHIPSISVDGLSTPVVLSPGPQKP
As to conditions: protein: recombinant; tags: N-terminal GST; dsDNA, one strand shown. The method, boiled down: as §1

In the next assay the target is T3, GABPA (Homo sapiens, UniProt Q06546 1-454).
T3 sequence: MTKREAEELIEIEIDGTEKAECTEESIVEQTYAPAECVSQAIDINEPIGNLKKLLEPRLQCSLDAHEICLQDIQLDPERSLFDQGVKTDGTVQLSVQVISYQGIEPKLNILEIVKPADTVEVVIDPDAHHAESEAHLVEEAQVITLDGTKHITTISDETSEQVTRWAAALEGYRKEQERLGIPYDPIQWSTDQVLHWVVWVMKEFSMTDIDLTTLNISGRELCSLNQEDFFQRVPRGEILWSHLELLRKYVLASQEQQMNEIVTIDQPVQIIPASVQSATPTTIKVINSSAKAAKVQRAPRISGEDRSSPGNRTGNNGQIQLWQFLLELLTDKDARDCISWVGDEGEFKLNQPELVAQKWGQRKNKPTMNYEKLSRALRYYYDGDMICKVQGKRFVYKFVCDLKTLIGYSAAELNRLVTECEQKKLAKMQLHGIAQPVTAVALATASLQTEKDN
As to conditions: protein: recombinant; tags: N-terminal GST; dsDNA, one strand shown. The method, boiled down: as §1

A further assay addresses T4, ERG (Homo sapiens, UniProt P11308 1-479).
T4 sequence: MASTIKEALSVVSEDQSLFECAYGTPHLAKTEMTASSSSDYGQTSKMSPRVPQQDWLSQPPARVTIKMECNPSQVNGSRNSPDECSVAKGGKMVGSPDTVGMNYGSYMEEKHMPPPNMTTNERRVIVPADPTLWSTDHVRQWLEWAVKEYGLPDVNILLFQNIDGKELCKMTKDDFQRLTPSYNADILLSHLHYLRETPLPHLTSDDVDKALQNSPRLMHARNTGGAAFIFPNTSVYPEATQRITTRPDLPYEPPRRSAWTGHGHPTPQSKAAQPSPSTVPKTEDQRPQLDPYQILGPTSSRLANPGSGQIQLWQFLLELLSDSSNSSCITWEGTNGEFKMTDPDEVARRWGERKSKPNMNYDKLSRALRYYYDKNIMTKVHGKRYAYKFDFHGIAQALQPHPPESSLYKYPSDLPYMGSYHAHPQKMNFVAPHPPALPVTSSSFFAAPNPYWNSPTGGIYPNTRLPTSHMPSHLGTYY
As to conditions: protein: recombinant; tags: N-terminal GST; dsDNA, one strand shown. In a few lines:
as §1

The target in a further assay is ELF1 (Homo sapiens, UniProt P32519 1-619). As to conditions: protein: recombinant; tags: N-terminal GST; dsDNA, one strand shown. The method, boiled down:
as §1

In the next assay the target is T5, EHF (Homo sapiens, UniProt Q9NZC4 1-300).
T5 sequence: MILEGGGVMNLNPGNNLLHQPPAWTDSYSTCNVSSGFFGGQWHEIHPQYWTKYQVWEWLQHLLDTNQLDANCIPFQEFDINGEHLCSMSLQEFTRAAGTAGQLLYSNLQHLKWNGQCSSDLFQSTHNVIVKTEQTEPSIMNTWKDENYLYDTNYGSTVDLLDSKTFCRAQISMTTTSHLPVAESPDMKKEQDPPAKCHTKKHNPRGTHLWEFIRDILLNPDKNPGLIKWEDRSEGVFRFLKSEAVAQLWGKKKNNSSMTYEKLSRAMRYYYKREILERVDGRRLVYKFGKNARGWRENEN
As to conditions: protein: recombinant; tags: N-terminal GST; dsDNA, one strand shown. The method, boiled down: as §1

The next assay addresses SPI1 (Homo sapiens, UniProt P17947 1-270). As to conditions: protein: recombinant; tags: N-terminal GST; dsDNA, one strand shown. The method, boiled down:
as §1

The target of another assay is SPIB (Homo sapiens, UniProt Q01892 1-262). As to conditions: protein: recombinant; tags: N-terminal GST; dsDNA, one strand shown. The method, boiled down: as §1
Sequence of SPIB (Q01892 whole entry): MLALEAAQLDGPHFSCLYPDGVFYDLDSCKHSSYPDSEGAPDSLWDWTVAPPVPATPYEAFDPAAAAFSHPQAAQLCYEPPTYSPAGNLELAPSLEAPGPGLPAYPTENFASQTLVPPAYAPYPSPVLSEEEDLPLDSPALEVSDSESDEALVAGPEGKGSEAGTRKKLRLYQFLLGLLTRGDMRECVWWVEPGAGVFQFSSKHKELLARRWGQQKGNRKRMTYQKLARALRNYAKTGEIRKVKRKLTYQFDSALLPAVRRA
In another assay the target is T6, FEV (Homo sapiens, UniProt Q99581 1-238).
T6 sequence: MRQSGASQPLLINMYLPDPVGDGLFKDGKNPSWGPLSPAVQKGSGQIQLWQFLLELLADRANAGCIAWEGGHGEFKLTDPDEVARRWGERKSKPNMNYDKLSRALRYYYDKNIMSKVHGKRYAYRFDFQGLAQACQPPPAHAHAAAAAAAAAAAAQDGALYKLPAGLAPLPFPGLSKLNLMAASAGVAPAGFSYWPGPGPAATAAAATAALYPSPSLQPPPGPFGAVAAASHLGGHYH
As to conditions: protein: recombinant; tags: N-terminal GST; dsDNA, one strand shown. In a few lines:
as §1

For the next assay, the target named is ETV5 (Homo sapiens, UniProt P41161 1-510). As to conditions: protein: recombinant; tags: N-terminal GST; dsDNA, one strand shown. In a few lines: as §1
Sequence of ETV5 (P41161 whole entry): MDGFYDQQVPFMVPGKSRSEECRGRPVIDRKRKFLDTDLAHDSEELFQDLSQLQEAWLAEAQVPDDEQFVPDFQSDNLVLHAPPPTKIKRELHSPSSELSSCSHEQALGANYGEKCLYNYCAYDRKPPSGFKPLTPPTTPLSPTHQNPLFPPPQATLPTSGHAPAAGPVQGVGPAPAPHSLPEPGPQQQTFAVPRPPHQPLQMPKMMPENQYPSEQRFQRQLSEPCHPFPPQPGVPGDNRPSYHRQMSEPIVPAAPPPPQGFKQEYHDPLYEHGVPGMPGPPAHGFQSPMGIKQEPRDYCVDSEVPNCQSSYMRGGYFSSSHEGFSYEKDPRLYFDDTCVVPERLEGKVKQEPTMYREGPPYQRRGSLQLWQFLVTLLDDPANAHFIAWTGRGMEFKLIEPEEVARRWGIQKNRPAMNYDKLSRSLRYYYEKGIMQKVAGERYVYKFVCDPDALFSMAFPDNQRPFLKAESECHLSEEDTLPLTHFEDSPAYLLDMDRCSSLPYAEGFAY
The next assay has as its target HSF1 (Homo sapiens, UniProt Q00613 1-529). As to conditions: protein: recombinant; tags: N-terminal GST; chain copies: 3; dsDNA, one strand shown. The method, boiled down:
as §1

Another assay has as its target T7, SPIC (Homo sapiens, UniProt Q8N5J4 1-248).
T7 sequence: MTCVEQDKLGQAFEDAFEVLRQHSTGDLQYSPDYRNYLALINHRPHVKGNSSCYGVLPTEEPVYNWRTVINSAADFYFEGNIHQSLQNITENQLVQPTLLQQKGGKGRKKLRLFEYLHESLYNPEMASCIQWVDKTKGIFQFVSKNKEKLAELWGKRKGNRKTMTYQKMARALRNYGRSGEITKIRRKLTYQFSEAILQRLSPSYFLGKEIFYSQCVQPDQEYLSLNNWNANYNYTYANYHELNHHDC
As to conditions: protein: recombinant; tags: N-terminal GST; dsDNA, one strand shown. In a few lines: as §1

The next assay addresses ELF4 (Homo sapiens, UniProt Q99607 1-663). As to conditions: protein: recombinant; tags: N-terminal GST; dsDNA, one strand shown. In a few lines:
as §1

The next assay addresses T8, ELF3 (Homo sapiens, UniProt P78545 1-371).
T8 sequence: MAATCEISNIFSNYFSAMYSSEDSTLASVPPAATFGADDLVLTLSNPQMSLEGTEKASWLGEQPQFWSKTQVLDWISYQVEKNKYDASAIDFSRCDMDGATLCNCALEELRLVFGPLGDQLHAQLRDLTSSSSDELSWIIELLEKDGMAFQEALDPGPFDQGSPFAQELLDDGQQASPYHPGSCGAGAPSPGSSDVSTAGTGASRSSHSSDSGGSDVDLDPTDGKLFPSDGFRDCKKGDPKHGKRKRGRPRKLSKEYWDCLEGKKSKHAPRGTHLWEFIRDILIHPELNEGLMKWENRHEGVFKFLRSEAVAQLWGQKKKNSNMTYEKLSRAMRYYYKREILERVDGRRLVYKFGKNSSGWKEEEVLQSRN
As to conditions: protein: recombinant; tags: N-terminal GST; dsDNA, one strand shown. In a few lines: as §1

Another assay deals with CRX (Homo sapiens, UniProt O43186 1-299). As to conditions: protein: recombinant; tags: N-terminal GST; dsDNA, one strand shown. In a few lines:
as §1

The target in a further assay is T9, ELK4 (Homo sapiens, UniProt P28324-2 1-405).
T9 sequence: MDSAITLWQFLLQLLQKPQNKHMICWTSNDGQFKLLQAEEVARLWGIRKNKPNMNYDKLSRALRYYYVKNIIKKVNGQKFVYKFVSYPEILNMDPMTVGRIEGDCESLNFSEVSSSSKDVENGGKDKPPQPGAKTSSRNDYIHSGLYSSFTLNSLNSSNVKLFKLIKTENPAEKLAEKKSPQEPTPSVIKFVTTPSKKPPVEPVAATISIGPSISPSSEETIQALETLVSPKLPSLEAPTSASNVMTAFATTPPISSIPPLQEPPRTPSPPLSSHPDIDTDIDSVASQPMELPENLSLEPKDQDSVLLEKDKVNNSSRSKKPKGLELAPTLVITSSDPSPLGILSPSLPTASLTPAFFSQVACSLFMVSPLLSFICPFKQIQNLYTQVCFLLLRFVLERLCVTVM
As to conditions: protein: recombinant; tags: N-terminal GST; dsDNA, one strand shown. The method, boiled down:
as §1

Sequence of HSF1 (Q00613 whole entry): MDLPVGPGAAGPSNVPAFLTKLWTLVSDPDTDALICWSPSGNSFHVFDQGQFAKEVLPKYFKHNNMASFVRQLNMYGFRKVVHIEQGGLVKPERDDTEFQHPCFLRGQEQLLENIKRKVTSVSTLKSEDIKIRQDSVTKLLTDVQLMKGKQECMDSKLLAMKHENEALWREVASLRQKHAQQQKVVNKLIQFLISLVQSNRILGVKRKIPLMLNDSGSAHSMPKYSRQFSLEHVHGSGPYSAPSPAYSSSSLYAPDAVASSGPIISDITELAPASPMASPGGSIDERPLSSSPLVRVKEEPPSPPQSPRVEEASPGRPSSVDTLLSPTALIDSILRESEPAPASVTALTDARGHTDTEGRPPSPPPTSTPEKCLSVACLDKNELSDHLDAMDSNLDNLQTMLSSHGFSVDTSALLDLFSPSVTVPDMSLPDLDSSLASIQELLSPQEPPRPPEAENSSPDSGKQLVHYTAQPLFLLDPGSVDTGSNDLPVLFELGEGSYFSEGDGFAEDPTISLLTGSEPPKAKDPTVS
Sequence of CRX (O43186 whole entry): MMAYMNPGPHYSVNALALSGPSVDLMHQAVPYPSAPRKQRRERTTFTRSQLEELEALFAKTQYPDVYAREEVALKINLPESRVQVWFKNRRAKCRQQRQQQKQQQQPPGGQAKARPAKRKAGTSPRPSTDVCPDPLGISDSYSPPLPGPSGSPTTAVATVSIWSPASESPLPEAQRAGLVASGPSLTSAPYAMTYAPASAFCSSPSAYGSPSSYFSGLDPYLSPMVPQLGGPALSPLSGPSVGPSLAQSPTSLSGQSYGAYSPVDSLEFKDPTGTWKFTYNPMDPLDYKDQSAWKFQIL
Sequence of ELF4 (Q99607 whole entry): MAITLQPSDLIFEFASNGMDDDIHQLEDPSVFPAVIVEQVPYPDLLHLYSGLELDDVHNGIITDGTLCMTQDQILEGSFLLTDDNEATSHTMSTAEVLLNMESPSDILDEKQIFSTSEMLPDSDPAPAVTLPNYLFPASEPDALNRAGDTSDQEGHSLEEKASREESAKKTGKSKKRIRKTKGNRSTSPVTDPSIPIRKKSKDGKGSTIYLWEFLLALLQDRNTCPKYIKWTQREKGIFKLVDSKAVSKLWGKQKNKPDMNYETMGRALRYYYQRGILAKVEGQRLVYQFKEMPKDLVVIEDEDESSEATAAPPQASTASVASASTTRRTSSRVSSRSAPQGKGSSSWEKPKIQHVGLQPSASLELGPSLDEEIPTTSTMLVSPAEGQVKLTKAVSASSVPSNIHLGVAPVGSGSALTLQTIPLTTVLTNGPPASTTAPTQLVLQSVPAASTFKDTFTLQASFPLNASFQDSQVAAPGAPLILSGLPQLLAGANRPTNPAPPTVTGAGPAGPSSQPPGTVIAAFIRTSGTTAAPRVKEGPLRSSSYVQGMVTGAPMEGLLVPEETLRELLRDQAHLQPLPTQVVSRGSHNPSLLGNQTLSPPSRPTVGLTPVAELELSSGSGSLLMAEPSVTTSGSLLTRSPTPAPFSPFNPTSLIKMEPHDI
Sequence of ELF1 (P32519 whole entry): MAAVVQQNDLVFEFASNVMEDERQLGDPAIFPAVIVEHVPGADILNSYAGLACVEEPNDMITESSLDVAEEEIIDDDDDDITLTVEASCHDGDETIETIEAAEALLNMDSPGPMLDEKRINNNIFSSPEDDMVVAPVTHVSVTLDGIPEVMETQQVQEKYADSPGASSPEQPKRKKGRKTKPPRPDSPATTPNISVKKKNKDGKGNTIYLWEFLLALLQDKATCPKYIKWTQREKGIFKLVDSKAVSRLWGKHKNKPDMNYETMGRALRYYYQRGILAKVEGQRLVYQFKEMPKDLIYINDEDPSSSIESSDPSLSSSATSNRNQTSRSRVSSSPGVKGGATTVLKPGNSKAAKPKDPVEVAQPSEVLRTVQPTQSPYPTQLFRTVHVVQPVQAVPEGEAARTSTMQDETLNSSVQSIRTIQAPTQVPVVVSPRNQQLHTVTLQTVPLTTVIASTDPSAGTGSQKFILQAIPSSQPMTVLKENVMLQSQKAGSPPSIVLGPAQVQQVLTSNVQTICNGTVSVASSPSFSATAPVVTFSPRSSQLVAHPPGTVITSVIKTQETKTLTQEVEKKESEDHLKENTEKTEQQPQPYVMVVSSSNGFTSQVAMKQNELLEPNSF

On to AGACTT, for which the binding signal with FLI1 is 1.09 fold enrichment (6-mer frequency, TF over GST control); with ELK1 it was 1.04 fold enrichment (6-mer frequency, TF over GST control); with GABPA, 1.03 fold enrichment (6-mer frequency, TF over GST control); with ERG, 1.09 fold enrichment (6-mer frequency, TF over GST control); with ELF1, 1.01 fold enrichment (6-mer frequency, TF over GST control); in the assay with EHF, 1.08 fold enrichment (6-mer frequency, TF over GST control). Further, the binding signal in the assay with SPI1 is 1.09 fold enrichment (6-mer frequency, TF over GST control); with SPIB, 1.04 fold enrichment (6-mer frequency, TF over GST control); with FEV, 1.05 fold enrichment (6-mer frequency, TF over GST control); in the assay with ETV5, 1.05 fold enrichment (6-mer frequency, TF over GST control); in the assay with HSF1, 1.15 fold enrichment (6-mer frequency, TF over GST control); with SPIC it was 1.08 fold enrichment (6-mer frequency, TF over GST control). In addition, the binding signal with ELF4 was 1.02 fold enrichment (6-mer frequency, TF over GST control); with ELF3, 1.13 fold enrichment (6-mer frequency, TF over GST control); with CRX, 1.24 fold enrichment (6-mer frequency, TF over GST control).
Take TGGATT: the binding signal is 1.02 fold enrichment (6-mer frequency, TF over GST control) with FLI1; 1.05 fold enrichment (6-mer frequency, TF over GST control) in the assay with ERG; 1.02 fold enrichment (6-mer frequency, TF over GST control) in the assay with SPI1; 1.05 fold enrichment (6-mer frequency, TF over GST control) with SPIB; 1.06 fold enrichment (6-mer frequency, TF over GST control) with ETV5; 1.85 fold enrichment (6-mer frequency, TF over GST control) in the assay with HSF1. Besides, the binding signal with SPIC was 1.07 fold enrichment (6-mer frequency, TF over GST control); in the assay with ELK4, 1.11 fold enrichment (6-mer frequency, TF over GST control); with CRX it was 2.46 fold enrichment (6-mer frequency, TF over GST control).
